The text below walks through data of PubChem BioAssay (EPA / NIEHS).

Activity calls are given as the source filed them. The calls were made as follows: active = hit-call score of the fitted dose curve at least 0.9, where 1 is the maximum; inactive = score below 0.9.

Details in all cases: mRNA level, 48 h; actives raise or lower the signal
Read-out in assay [1]: Cytochrome P450 (CYP24A1), CYP24A1 (gene 1591)
Kind of assay: LTEA_HepaRG_CYP24A1: Life Technologies and Expression Analysis (LTEA) Assay for Cytochrome P450 (CYP24A1) using HepaRG (AID 2283478). The essentials: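 mRNA of CYP24A1 quantified by TaqMan qRT-PCR (ACTB/GAPDH/POLR2A normalization) after 48 h chemical exposure of HepaRG cells, top concentration 100 uM, half-log steps, 0.5% DMSO vehicle, duplicates. Curves fitted bidirectionally against DMSO baseline.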

Read-out in assay [2]: Cytochrome P450 (CYP1A2), CYP1A2 (gene 1544)
Kind of assay: LTEA_HepaRG_CYP1A2: Life Technologies and Expression Analysis (LTEA) Assay for Cytochrome P450 (CYP1A2) using HepaRG (AID 2283479). In a few lines: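 CYP1A2 transcript measured by TaqMan qRT-PCR against three housekeeping genes after 48-hour chemical exposure of HepaRG cells. Eight-point half-log series topping at 100 uM in 0.5% DMSO, duplicates; gain or loss fitted relative to vehicle.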

Read-out in assay [3]: cysteine-aspartic acid protease (CASP8), CASP8 (gene 841)
Put plainly: LTEA_HepaRG_CASP8: Life Technologies and Expression Analysis (LTEA) Assay for cysteine-aspartic acid protease (CASP8) using HepaRG (AID 2283480). In a few lines: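 HepaRG, 48 h exposure, duplicate wells; 8 conc, half-log from 100 uM, 0.5% DMSO. Serum-free induction medium. CASP8 mRNA by TaqMan qRT-PCR, norm. ACTB/GAPDH/POLR2A; gain/loss fitted vs DMSO.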

Read-out in assay [4]: Cytochrome P450 (CYP2B6), CYP2B6 (gene 1555)
Kind of assay: LTEA_HepaRG_CYP2B6: Life Technologies and Expression Analysis (LTEA) Assay for Cytochrome P450 (CYP2B6) using HepaRG (AID 2283481). The essentials: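 CYP2B6 transcript level quantified by qRT-PCR against three housekeeping genes, fitted bidirectionally relative to DMSO. HepaRG cultures received chemicals for 48 h, 8-point half-log series from 100 uM in 0.5% DMSO, duplicate wells, serum-free induction medium.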

Read-out in assay [5]: Cytochrome P450 2C19 (Homo sapiens) (UniProt P33261)
Kind of assay: LTEA_HepaRG_CYP2C19: Life Technologies and Expression Analysis (LTEA) Assay for CYP2C19 using HepaRG (AID 2283482). In a few lines:
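CYP2C19 transcript levels by qRT-PCR, normalized to three housekeeping genes, in HepaRG cells after 48 h chemical exposure. Eight-point half-log series topping at 100 uM, 0.5% DMSO vehicle. Increases and decreases both fitted against DMSO.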

Read-out in a further assay: CYP2C8 (gene 1558)
Kind of assay: LTEA_HepaRG_CYP2C8: Life Technologies and Expression Analysis (LTEA) Assay for CYP2C8 using HepaRG (AID 2283483). In a few lines:
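CYP2C8 mRNA induction or loss, by qRT-PCR normalized to ACTB/GAPDH/POLR2A, is read in HepaRG cells after 48 h treatment. Concentrations run from 100 uM down in half-log dilutions, with 0.5% DMSO as vehicle and baseline.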

Read-out in another assay: CYP2C9 (gene 1559)
Put plainly: LTEA_HepaRG_CYP2C9: Life Technologies and Expression Analysis (LTEA) Assay for CYP2C9 using HepaRG (AID 2283484). In a few lines:
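Cells plated 48 h, switched to serum-free induction medium, then treated in duplicate for 48 h at eight concentrations (max 100 uM, 0.5% DMSO). RNA then analysed by qRT-PCR for CYP2C9; curves fitted in both directions relative to DMSO.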

Read-out in another assay: CYP2E1 (gene 1571)
Put plainly: LTEA_HepaRG_CYP2E1: Life Technologies and Expression Analysis (LTEA) Assay for CYP2E1 using HepaRG (AID 2283485). In a few lines: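 HepaRG cells, plated 48 h, then exposed 48 h in serum-free induction medium to eight half-log concentrations from 100 uM in 0.5% DMSO, duplicate. CYP2E1 mRNA by qRT-PCR, normalized to ACTB/GAPDH/POLR2A; bidirectional fit versus DMSO.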

Read-out in a further assay: CYP4A11 (gene 1579)
Kind of assay: LTEA_HepaRG_CYP4A11: Life Technologies and Expression Analysis (LTEA) Assay for CYP4A11 using HepaRG (AID 2283486). The essentials: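 Readout is CYP4A11 transcript level by qRT-PCR, normalized to three housekeeping genes and fitted bidirectionally against 0.5% DMSO. Human HepaRG cells were treated 48 h, in duplicate, with an 8-point half-log series topping at 100 uM.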

Read-out in assay [6]: Pro-epidermal growth factor (Homo sapiens) (UniProt P01133)
Put plainly: LTEA_HepaRG_EGF: Life Technologies and Expression Analysis (LTEA) Assay for Epidermal growth factor (EGF) using HepaRG (AID 2283489). The essentials:
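EGF transcript measured by Fluidigm TaqMan qRT-PCR with three housekeeping genes for normalization, 48 h after dosing HepaRG cultures in duplicate (top 100 uM, half-log steps, 0.5% DMSO vehicle). Gain or loss relative to DMSO fitted.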

Read-out in assay [7]: Early growth response protein 1 (EGR1) transcription factor, EGR1 (gene 1958)
Kind of assay: LTEA_HepaRG_EGR1: Life Technologies and Expression Analysis (LTEA) Assay for Early growth response protein 1 (EGR1) transcription factor using HepaRG (AID 2283490). In a few lines:
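Read-out is EGR1 mRNA level by qRT-PCR, normalized to three housekeeping genes and analysed for gain or loss of signal against 0.5% DMSO. Source cells: human HepaRG, treated 48 h at up to 100 uM in half-log dilutions.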

Read-out in assay [8]: Ezrin (EZR), EZR (gene 7430)
Put plainly: LTEA_HepaRG_EZR: Life Technologies and Expression Analysis (LTEA) Assay for Ezrin (EZR) using HepaRG (AID 2283491). The essentials: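 EZR transcript levels came from Fluidigm qRT-PCR and were normalized to three housekeeping genes after 48 h chemical exposure of HepaRG cells. Dosing used an 8-point half-log series with a 100 uM top concentration in 0.5% DMSO, tested in duplicate; both directions were fitted versus vehicle.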

Read-out in assay [9]: Cytochrome P450 3A7 (Homo sapiens) (UniProt P24462)
Kind of assay: LTEA_HepaRG_CYP3A7: Life Technologies and Expression Analysis (LTEA) Assay for CYP3A7 using HepaRG (AID 2283492). In a few lines:
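CYP3A7 transcript measured by qRT-PCR (ACTB, GAPDH, POLR2A normalization) after 48 h chemical exposure of HepaRG cells in duplicate. Eight half-log concentrations, maximum 100 uM, 0.5% DMSO vehicle; bidirectional curve fitting against DMSO baseline.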

Read-out in the next assay: CYP3A5 (gene 1577)
Put plainly: LTEA_HepaRG_CYP3A5: Life Technologies and Expression Analysis (LTEA) Assay for CYP3A5 using HepaRG (AID 2283493). The essentials:
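HepaRG cells, plated 48 h then in serum-free induction medium, dosed in duplicate for 48 h with eight half-log concentrations up to 100 uM in 0.5% DMSO. Gene mRNA by Fluidigm TaqMan qRT-PCR, normalized to ACTB, GAPDH, POLR2A.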

Read-out in assay [10]: Fatty Acid-Binding Protein 1 (FABP1), FABP1 (gene 2168)
Kind of assay: LTEA_HepaRG_FABP1: Life Technologies and Expression Analysis (LTEA) Assay for Fatty Acid-Binding Protein 1 (FABP1) using HepaRG (AID 2283494). The essentials:
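HepaRG, 48 h post-plating switched to serum-free induction medium, then dosed 48 h (duplicate, 8 pts, ≤100 uM, 0.5% DMSO). RNA → Fluidigm TaqMan qRT-PCR, FABP1 normed to ACTB/GAPDH/POLR2A. Bidirectional curve fit vs DMSO.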

Read-out in assay [11]: Cytochrome P450 7A1 (Homo sapiens) (UniProt P22680)
Kind of assay: LTEA_HepaRG_CYP7A1: Life Technologies and Expression Analysis (LTEA) Assay for Cytochrome P450 7A1 (CYP7A1) using HepaRG (AID 2283496). In a few lines:
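HepaRG cells plated 48 h, then switched to serum-free induction medium and exposed in duplicate for 48 h to 8-point half-log series from 100 uM in 0.5% DMSO. CYP7A1 mRNA by qRT-PCR (TaqMan), normalized to ACTB/GAPDH/POLR2A; bidirectional fit versus DMSO.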

Read-out in assay [12]: Glutathione S-Transferase (GSTA2), GSTA2 (gene 2939)
Kind of assay: LTEA_HepaRG_GSTA2: Life Technologies and Expression Analysis (LTEA) Assay for Glutathione S-Transferase (GSTA2) using HepaRG (AID 2283497). The essentials:
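HepaRG, 48 h dosing, 8-pt half-log CRC from 100 uM, 0.5% DMSO vehicle, n=2; RNA → Fluidigm TaqMan qRT-PCR; GSTA2 vs ACTB/GAPDH/POLR2A; gain/loss fit vs DMSO.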

Read-out in assay [13]: Cytochrome P450 4A22 (Homo sapiens) (UniProt Q5TCH4)
Put plainly: LTEA_HepaRG_CYP4A22: Life Technologies and Expression Analysis (LTEA) Assay for Cytochrome P450 4A22 (CYP4A22) using HepaRG (AID 2283495). In a few lines:
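Gene expression measured by qRT-PCR against three housekeeping genes (ACTB, GAPDH, POLR2A), with gain or loss fitted relative to 0.5% DMSO vehicle. HepaRG cultures received 48 h chemical treatment, top concentration 100 uM, half-log steps, duplicate wells.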

Cytochrome P450 3A7 (Homo sapiens), sequence (P24462 whole entry, looked up): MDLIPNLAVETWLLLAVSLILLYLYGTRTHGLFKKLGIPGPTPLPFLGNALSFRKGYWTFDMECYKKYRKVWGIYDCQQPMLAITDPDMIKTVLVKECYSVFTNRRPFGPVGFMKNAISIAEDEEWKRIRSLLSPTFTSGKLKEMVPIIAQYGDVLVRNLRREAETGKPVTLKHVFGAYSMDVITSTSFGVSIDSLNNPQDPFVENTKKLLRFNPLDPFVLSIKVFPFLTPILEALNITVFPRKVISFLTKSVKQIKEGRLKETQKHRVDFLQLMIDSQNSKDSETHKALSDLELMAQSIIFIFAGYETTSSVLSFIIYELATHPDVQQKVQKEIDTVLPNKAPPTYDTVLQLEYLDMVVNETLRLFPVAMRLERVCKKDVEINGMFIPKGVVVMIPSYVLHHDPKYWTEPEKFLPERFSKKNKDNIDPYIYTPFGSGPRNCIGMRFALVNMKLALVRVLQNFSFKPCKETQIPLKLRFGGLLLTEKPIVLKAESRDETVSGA
Cytochrome P450 2C19 (Homo sapiens), sequence (P33261 whole entry, looked up): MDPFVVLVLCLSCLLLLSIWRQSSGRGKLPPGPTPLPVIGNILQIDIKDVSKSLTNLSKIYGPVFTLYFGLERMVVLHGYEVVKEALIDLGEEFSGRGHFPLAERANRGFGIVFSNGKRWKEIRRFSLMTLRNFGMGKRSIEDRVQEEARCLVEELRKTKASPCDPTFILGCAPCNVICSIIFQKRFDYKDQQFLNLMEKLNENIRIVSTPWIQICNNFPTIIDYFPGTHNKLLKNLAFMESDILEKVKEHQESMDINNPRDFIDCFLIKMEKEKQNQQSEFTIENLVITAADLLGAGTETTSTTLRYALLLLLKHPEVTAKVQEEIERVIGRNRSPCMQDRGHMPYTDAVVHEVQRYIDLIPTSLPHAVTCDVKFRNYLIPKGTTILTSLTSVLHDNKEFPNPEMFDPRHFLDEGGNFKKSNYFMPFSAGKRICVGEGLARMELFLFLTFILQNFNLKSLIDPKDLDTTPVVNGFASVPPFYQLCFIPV

Consider `C[C@@H](Oc1ccc(CNC(=O)c2cccnc2Oc2ccc3c(c2)OCO3)c(F)c1)C(=O)O`, for which the call (in assay [1]; in assay [2]; in assay [3]; in assay [4]; in [5]; in the assay with CYP2C8 (gene 1558)) was inactive. Further, the call (with CYP2C9 (gene 1559); in the assay with CYP2E1 (gene 1571); in [6]; in [7]; in [8]; in assay [9]) was inactive. In addition, the outcome (with CYP3A5 (gene 1577); in assay [11]; in assay [12]) was inactive. Moreover, the AC50 with CYP4A11 (gene 1579) is 28.5 µM (active); in [10], 50 µM (active).

Take `CCCCCCCC1CCC(=O)O1` (stereo not given): the call in assay [3], in assay [6], in assay [7], in assay [8], in [10] and in assay [12] was inactive.

On to `CCCCCCCCCC`, for which the result (in assay [1]; in [3]; in [4]; in [5]; in the assay with CYP2C8 (gene 1558); in the assay with CYP2C9 (gene 1559)) was inactive. Moreover, the call (with CYP2E1 (gene 1571); with CYP4A11 (gene 1579); in assay [6]; in [7]; in assay [8]; in assay [9]) was inactive. In addition, the molecule was classed as inactive (with CYP3A5 (gene 1577); in [10]; in assay [13]; in assay [11]; in assay [12]). Moreover, the AC50 in assay [2] was 50 µM (active).

Turning to `CCCCCOC(C)=O`, the result (in assay [1]; in [2]; in [3]; in [4]; in assay [5]; in the assay with CYP2C8 (gene 1558)) was inactive. In addition, the molecule was called inactive (with CYP2C9 (gene 1559); with CYP2E1 (gene 1571); in the assay with CYP4A11 (gene 1579); in [6]; in [7]; in assay [8]). The outcome (in assay [9]; with CYP3A5 (gene 1577); in assay [10]; in [13]; in assay [11]; in [12]) was inactive.

For the molecule `NC(=O)N1c2ccccc2C=Cc2ccccc21`, the result (in assay [1]; in assay [2]; in assay [3]; with CYP2C8 (gene 1558); with CYP2C9 (gene 1559); with CYP4A11 (gene 1579)) was inactive. The molecule was classed as inactive (in assay [6]; in assay [7]; in [8]; with CYP3A5 (gene 1577); in assay [10]; in assay [13]). Moreover, the molecule was classed as inactive in [11] and in assay [12]. Moreover, the figures for the AC50 (in [4]; in assay [5]; with CYP2E1 (gene 1571)) were 5.83 µM (active), 15.9 µM (active) and 41.8 µM (active), respectively.

With `OC[C@H]1O[C@@H]2O[C@H]3[C@H](O)[C@@H](O)[C@@H](O[C@H]4[C@H](O)[C@@H](O)[C@@H](O[C@H]5[C@H](O)[C@@H](O)[C@@H](O[C@H]6[C@H](O)[C@@H](O)[C@@H](O[C@H]7[C@H](O)[C@@H](O)[C@@H](O[C@H]1[C@H](O)[C@H]2O)O[C@@H]7CO)O[C@@H]6CO)O[C@@H]5CO)O[C@@H]4CO)O[C@@H]3CO`, the outcome (in [1]; in [2]; in assay [3]; in assay [4]; in assay [5]; with CYP2C8 (gene 1558)) was inactive. For the same molecule, the molecule was called inactive (in the assay with CYP2C9 (gene 1559); in the assay with CYP2E1 (gene 1571); with CYP4A11 (gene 1579); in [6]; in [7]; in assay [8]). The molecule was classed as inactive (in [9]; in the assay with CYP3A5 (gene 1577); in assay [10]; in [11]; in assay [12]).

On to `Cc1ncc([C@@H](CCCCCCc2ccc3c(n2)NCCC3)CC(=O)O)cn1`, for which the molecule was called inactive (in assay [1]; in assay [2]; in assay [3]; in assay [4]; in assay [5]; in the assay with CYP2C8 (gene 1558)). In addition, the call (with CYP2C9 (gene 1559); in [6]; in assay [7]; in assay [8]; in assay [9]; with CYP3A5 (gene 1577)) was inactive. Further, the molecule was classed as inactive in [10], in assay [11] and in assay [12]. The AC50 is 50 µM (active) in the assay with CYP2E1 (gene 1571) and 15.7 µM (active) with CYP4A11 (gene 1579).
